Results published in PubChem BioAssay (EPA / NIEHS).
Where “and” joins values, the source holds several entries; their conditions need not be identical. Equal entries are not always repeated. Records with an inconclusive call do not appear. The source holds several records for some structures; these can differ, active in one and inactive in another. Calls of active or inactive are those of the source. How the source made its calls: active means hit-call score of the fitted dose curve at least 0.9, where 1 is the maximum; inconclusive means response in the unintended direction; inactive means score below 0.9.

Legend:
[1] = ACEA_AR_antagonist_AUC_viability: ACEA Biosciences xCELLigence Real-Time Cell Analysis on Androgen Receptor Antagonism for Viability (AID 2283776);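 further: 22Rv1 human prostate cancer cells growing on impedance electrode plates; area under impedance growth curve at 80 h after dosing as viability; hits lower the growth signal relative to DMSO meaning cytotoxicity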
Outline: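 Viability endpoint from label-free cell-index monitoring: 22Rv1 cultures treated with an eight-point 1:4 dilution series starting at 100 uM final, AUC at 80 h fitted against DMSO.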

[2] = ACEA_ER_AUC_viability: ACEA Biosciences xCELLigence Real-Time Cell Analysis on Estrogen Receptor Agonism for Viability (AID 2283782);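 further: hit means loss of impedance signal meaning reduced cell growth or viability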
Outline: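 Viability endpoint: reduced impedance area under the curve relative to DMSO, recorded by real-time electrode sensing over ~80 h of continuous exposure. Duplicate plates of T47D in hormone-depleted medium; eight concentrations, 1:4 dilutions, 100 uM maximum.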

[3] = STM_H9_NormalizedViability: Cytotoxicity Assessment at 120 hours in the Stemina devTOX quickPredict H9 human embryonic stem cell (hESC)-based Assay (AID 2283784)
Outline: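 Viability of the cell layer was taken from live-cell protease cleavage of a fluorogenic substrate after compound exposure of undifferentiated H9 stem cells, with replenishment each 24h. Fluorescence was normalized to vehicle (0.1% DMSO).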

AR (gene 367) = AR (gene 367) (UniProt P10275); experiment: ACEA_AR_agonist_80hr: ACEA Biosciences xCELLigence Real-Time Cell Analysis on Androgen Receptor Agonism for Proliferation (AID 2283783);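 further: hits increase impedance growth signal above DMSO baseline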
Outline: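 Eight concentrations, 1:4 serial dilution from a 100 uM final top, in biological duplicate. Impedance-based real-time growth of 22Rv1 cells after overnight baseline, recorded hourly and read at 80 hours. Controls: testosterone, MG132, assay media.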

[4] = target: chicken Estrogen Receptor (ESR1), ESR1 (gene 396099) (UniProt P06212); experiment: ATG_chERa_XSP1: Attagene TRANS-FACTORIAL Multi-Species (XSP1) HepG2 Assay for chicken Estrogen Receptor (ESR1) (AID 2283779)
Outline: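 Trans-activation of an exogenous chicken ERα–Gal4 chimera read as reporter transcript (RT-PCR, fluorescent labeling, capillary electrophoresis) after 24 h compound exposure of transfected HepG2; medium held 3 nM 6-alpha-fluorotestosterone. Positive-direction fit against DMSO.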

[5] = target: Estrogen receptor (Homo sapiens) (UniProt P03372); experiment: ATG_hERa_XSP1: Attagene TRANS-FACTORIAL Multi-Species (XSP1) HepG2 Assay for human Estrogen Receptor (ESR1) (AID 2283780)
Outline: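 Reporter transcripts from multiplexed GAL4-UAS units driven by NR-Gal4 chimeras in transiently transfected HepG2 were measured by RT-PCR with capillary electrophoresis 24 h post-dose, with 3 nM 6-alpha-fluorotestosterone present; gain-of-signal relative to DMSO.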

[6] = test system: frog Estrogen Receptor (ESR1), gene 398734; experiment: ATG_frER1_XSP1: Attagene TRANS-FACTORIAL Multi-Species (XSP1) HepG2 Assay for frog Estrogen Receptor (ESR1) (AID 2283777)
Procedure: (§1) ATG_XSP1_multi-species_TRANS is a cell-based, multiplexed assay created by modifying the existing Attagene TRANS-FACTORIAL system to include a panel of nuclear receptors from some or all the following species: human (Homo sapiens), mouse (Mus musculus), frog (Xenopus laevis), zebrafish (Danio rerio), chicken (Gallus gallus), and turtle (Chrysemys picta). The ECOTOX-FACTORIAL format uses HepG2, a human liver cell line, with measurements taken at 24 hours after chemical dosing in a 24-well plate. Xsp1 included 3 nM 6-alpha-fluorotestosterone to partially stimulate the androgen receptor.ATG_frER1_XSP1 is one of 29 assay components measured or calculated from the ATG_XSP1_multi-species_TRANS assay. It is designed to make measurements of mRNA induction, a form of inducible reporter, as detected with fluorescence intensity signals by Reverse transcription polymerase chain reaction (RT-PCR) and Capillary electrophoresis technology.The assay endpoint ATG_frER1_XSP1 was analyzed in the positive analysis fitting direction relative to DMSO as the negative control and baseline of activity. Using a type of inducible reporter, measures of mRNA for gain-of-signal activity can be used to understand the reporter gene at the transcription factor-level as they relate to the gene ER. Furthermore, this assay endpoint can be referred to as a primary readout, because this assay has produced multiple assay endpoints where this one serves a reporter gene function. To generalize the intended target to other relatable targets, this assay endpoint is annotated to the nuclear receptor intended target family, where the subfamily is steroidal.
(§2) Human liver HepG2 cells are transiently transfected with multiple reporter transcription units (MRTUs) in 6-well plates using FuGene 6 reagent (Roche; 3 ml FuGene/1 mg DNA). The MRTU constructs are regulated by a cis-regulating element (promoter). […] A major difference between the CIS and TRANS system is that in CIS activities of endogenous TFs are measured, whereas the TRANS assay evaluates changes in activities of exogenous, chimeric NR-Gal4 proteins. […] At the end of 24 hour incubation, total RNA was isolated using TriZol reagent (Invitrogen). The isolated RNA is then reverse-transcribed using oligo(dT) primer and Mo-MLV reverse transcriptase (Invitrogen) with DNAse I (Ambion) treatment for 30 min. The one-tenth of the produced cDNA was amplified by PCR using Taq DNA polymerase (Invitrogen) and two reporter sequence-specific primers. The PCR products were fluorescently labeled by primer extension with 6-arboxyfluorescein (6-FAM) 5'-labeled reporter sequence-specific primer (2 min at 95 C, 20 s at 68 C and 10 min at 72 C) and these products were digested with 5U of HpaI (New England Biolabs) for 2h at 37 C. The fragments were purified using Qiaquick PCR columns (Qiagen), analyzed on an ABI 3130xL genetic analyzer (Applied Biosystems) with peak positions identified by using a set of X-rhodamine (ROX)-labeled MapMarker1000 molecular weight standards (BioVentures). The raw capillary electrophoresis data was processed using Attagraph software (Attagene).

[7] = test system: zebrafish Estrogen Receptor (ESR2A), gene 317734; experiment: ATG_zfER2a_XSP1: Attagene TRANS-FACTORIAL Multi-Species (XSP1) HepG2 Assay for zebrafish Estrogen Receptor (ESR2A) (AID 2283778)
Procedure: as §1, with “receptor.ATG_zfER2a_XSP1” for “receptor.ATG_frER1_XSP1”, “ATG_zfER2a_XSP1” for “ATG_frER1_XSP1”
as §2

[8] = test system: turtle Estrogen Receptor (ESR1), gene 101933533; experiment: ATG_trERa_XSP1: Attagene TRANS-FACTORIAL Multi-Species (XSP1) HepG2 Assay for turtle Estrogen Receptor (ESR1) (AID 2283781)
Outline: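 Transactivation measured 24 h post-dose as reporter mRNA (RT-PCR, fluorescent capillary electrophoresis) from an NR-Gal4 turtle ER construct in HepG2. Medium included 3 nM 6-alpha-fluorotestosterone; increase over DMSO fitted.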

[9] = test system: turtle Androgen Receptor (AR), gene 101947425; experiment: ATG_trAR_XSP1: Attagene TRANS-FACTORIAL Multi-Species (XSP1) HepG2 Assay for turtle Androgen Receptor (AR) (AID 2283786)
Outline: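 Partial androgen stimulation is provided by 3 nM 6-alpha-fluorotestosterone in a multi-species trans-factorial panel expressing a turtle AR–GAL4 fusion in HepG2. After 24 h, reporter mRNA is measured by RT-PCR and capillary electrophoresis and fitted upward against DMSO.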

AR (gene 367), sequence (P10275 whole entry, looked up): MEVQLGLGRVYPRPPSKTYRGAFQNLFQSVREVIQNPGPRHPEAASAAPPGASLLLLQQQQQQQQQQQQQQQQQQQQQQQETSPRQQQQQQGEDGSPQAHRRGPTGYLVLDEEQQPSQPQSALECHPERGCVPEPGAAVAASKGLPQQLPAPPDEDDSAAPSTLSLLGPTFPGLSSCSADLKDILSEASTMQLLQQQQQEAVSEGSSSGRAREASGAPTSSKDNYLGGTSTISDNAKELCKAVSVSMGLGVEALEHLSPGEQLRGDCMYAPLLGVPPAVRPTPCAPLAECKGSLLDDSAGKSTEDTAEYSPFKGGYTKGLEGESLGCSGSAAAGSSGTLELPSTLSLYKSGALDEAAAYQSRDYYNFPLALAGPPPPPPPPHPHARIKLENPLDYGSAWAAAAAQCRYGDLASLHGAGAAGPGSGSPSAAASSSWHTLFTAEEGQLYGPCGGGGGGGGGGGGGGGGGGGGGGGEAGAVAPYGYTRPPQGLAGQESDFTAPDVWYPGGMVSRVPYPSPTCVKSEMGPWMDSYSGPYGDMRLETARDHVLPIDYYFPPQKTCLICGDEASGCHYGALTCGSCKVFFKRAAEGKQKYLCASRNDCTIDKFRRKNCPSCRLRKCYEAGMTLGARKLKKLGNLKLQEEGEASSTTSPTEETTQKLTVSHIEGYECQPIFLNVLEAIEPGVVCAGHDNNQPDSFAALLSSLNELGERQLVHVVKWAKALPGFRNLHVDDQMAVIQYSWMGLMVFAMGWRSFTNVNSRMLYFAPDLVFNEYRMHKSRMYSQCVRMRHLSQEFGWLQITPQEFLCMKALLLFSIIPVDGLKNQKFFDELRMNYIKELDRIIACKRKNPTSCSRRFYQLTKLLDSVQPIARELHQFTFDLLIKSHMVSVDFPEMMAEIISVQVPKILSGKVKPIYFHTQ
chicken Estrogen Receptor (ESR1), ESR1 (gene 396099), sequence (P06212 whole entry, looked up, the tested form may be a part): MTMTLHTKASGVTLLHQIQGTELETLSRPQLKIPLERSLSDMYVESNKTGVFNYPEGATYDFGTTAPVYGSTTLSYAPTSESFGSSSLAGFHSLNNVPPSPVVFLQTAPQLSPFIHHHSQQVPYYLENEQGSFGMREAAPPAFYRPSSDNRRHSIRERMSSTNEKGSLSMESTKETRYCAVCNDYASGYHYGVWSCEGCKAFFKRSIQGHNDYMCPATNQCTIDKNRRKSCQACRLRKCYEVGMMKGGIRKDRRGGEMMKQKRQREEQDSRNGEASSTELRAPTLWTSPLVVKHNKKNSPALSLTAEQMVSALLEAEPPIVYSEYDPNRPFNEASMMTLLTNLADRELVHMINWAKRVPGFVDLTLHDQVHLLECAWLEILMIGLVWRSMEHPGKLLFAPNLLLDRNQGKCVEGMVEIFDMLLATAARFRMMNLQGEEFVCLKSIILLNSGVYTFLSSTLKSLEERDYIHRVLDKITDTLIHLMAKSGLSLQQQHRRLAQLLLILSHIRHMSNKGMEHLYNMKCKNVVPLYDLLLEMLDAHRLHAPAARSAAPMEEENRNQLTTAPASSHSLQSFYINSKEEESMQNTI
Estrogen receptor (Homo sapiens), sequence (P03372 whole entry, looked up, the tested form may be a part): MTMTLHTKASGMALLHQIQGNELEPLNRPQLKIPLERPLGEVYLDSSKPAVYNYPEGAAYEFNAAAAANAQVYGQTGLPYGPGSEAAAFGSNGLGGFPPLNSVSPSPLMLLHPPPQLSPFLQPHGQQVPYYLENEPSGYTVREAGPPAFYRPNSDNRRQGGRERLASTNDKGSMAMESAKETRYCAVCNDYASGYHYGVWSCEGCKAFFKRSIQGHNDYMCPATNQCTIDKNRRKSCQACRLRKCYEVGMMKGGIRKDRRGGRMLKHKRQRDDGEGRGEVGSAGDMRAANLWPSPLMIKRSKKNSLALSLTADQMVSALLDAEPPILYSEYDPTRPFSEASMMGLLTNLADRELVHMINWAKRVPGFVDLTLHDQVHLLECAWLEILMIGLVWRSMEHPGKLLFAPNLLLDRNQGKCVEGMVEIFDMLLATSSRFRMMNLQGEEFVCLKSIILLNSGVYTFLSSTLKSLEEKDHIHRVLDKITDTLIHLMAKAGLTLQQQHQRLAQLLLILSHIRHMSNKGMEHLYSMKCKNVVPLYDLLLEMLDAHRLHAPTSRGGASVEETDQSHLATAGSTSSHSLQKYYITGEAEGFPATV

O=C(O)C(Cl)(Cl)Cl
outcome [1]: inactive
outcome [2]: inactive
outcome [3]: inactive

O=c1[nH]c(=O)[nH]c(=O)[nH]1
outcome [1]: inactive
outcome [2]: inactive
outcome (AR (gene 367)): inactive

Clc1ccc(COC(Cn2ccnc2)c2ccc(Cl)cc2Cl)cc1 (configuration not stated)
AC50 [1]: 7.1 µM (active)
AC50 [2]: 21.5 µM (active)

CCC[CH2][Sn]([CH2]CCC)([CH2]CCC)[O]C(=O)c1ccccc1
AC50 [1]: 1.06 µM (active)
AC50 [2]: 1.28 µM (active)

O=C1C(Cl)=C(Cl)C(=O)c2ccccc21
outcome [1]: inactive
AC50 [2]: 16.7 µM (active)

O=C(O)C(F)(F)C(F)(F)C(F)(F)C(F)(F)C(F)(F)C(F)(F)C(F)(F)C(F)(F)C(F)(F)C(F)(F)F
outcome [1]: inactive
outcome [2]: inactive

C=C(C)C(=O)[O][Sn]([CH2]CCC)([CH2]CCC)[CH2]CCC
AC50 [1]: 1.35 µM (active)
AC50 [2]: 1.43 µM (active)
AC50 [3]: 0.713 µM (active)

CC(C)(c1ccc(OCC2CO2)cc1)c1ccc(OCC2CO2)cc1 (configuration not stated)
outcome [1]: inactive
AC50 [2]: 82.5 µM (active)
outcome (AR (gene 367)): inactive

COP(=O)(OC)O/C(=C\Cl)c1cc(Cl)c(Cl)cc1Cl
outcome [4]: inactive
outcome [5]: inactive
AC50 [2]: 58.1 µM (active)

ClC(Cl)=C(Cl)C(Cl)=C(Cl)Cl
outcome [1]: inactive
outcome [2]: inactive

ClC1(Cl)C2(Cl)C3(Cl)C4(Cl)C(Cl)(Cl)C5(Cl)C3(Cl)C1(Cl)C5(Cl)C24Cl (configuration not stated)
outcome [1]: inactive
outcome [2]: inactive
outcome [3]: inactive

c1cc[c]([Hg][c]2ccccc2)cc1
AC50 [1]: 16.6 µM (active)
AC50 [2]: 36.3 µM (active)
outcome (AR (gene 367)): inactive

Cc1ccccc1N
outcome [1]: inactive
AC50 [2]: 0.893 µM (active)
outcome [2]: inactive

O=C/C=C/c1ccccc1
outcome [1]: inactive
outcome [2]: inactive

[O-][Cl+2]([O-])O
outcome [1]: inactive
outcome [2]: inactive

O=[N+]([O-])c1ccc(O)c([N+](=O)[O-])c1
AC50 [1]: 50 µM (active)
outcome (AR (gene 367)): inactive
outcome [3]: inactive

CCC1(c2ccc(N)cc2)CCC(=O)NC1=O (configuration not stated)
outcome [1]: inactive
outcome [2]: inactive

CCN1CCC2(CC1)COc1cc3c(cc12)N(C(=O)c1ccc(-c2ccc(-c4nnc(C)o4)cc2C)cc1)CC3
AC50 [1]: 10.4 µM (active)
AC50 [2]: 8.01 µM (active)
outcome (AR (gene 367)): inactive
AC50 [3]: 8.14 µM (active)

C=CC#N
outcome [1]: inactive
outcome [2]: inactive

CCOC(=O)Nc1cccc(OC(=O)Nc2ccccc2)c1
outcome [1]: inactive
outcome [2]: inactive

COC(=O)c1sccc1S(=O)(=O)NC(=O)Nc1nc(C)nc(OC)n1
outcome [1]: inactive
outcome [2]: inactive

C=C(C)C#N
outcome [1]: inactive
outcome [2]: inactive

CC(=O)[O][Hg][c]1ccccc1
AC50 [1]: 1.63 µM (active)
AC50 [2]: 1.32 µM (active)
AC50 [3]: 0.387 µM (active)

CCC(C)(C)c1ccc(O)c(C(C)(C)CC)c1
AC50 [1]: 47.9 µM (active)
AC50 [2]: 14.9 µM (active)

COc1ccc(C=O)cc1
outcome [1]: inactive
outcome [2]: inactive

COP(=S)(OC)Oc1ccc(Sc2ccc(OP(=S)(OC)OC)cc2)cc1
outcome [1]: inactive
AC50 [2]: 85.5 µM (active)

CCOP(OCC)OCC
outcome [2]: inactive

ClCC(Cl)CCl
outcome [1]: inactive
outcome [3]: inactive

C[C@]12CCC(=O)C[C@@H]1CC[C@@H]1[C@@H]2CC[C@]2(C)[C@@H](O)CC[C@@H]12
outcome [6]: inactive
AC50 [7]: 0.851 µM (active)
outcome [4]: inactive
outcome [8]: inactive
AC50 [9]: 0.168 µM (active)

CC(=O)c1cc(C(C)(C)C)cc2c1CCC2(C)C
outcome [1]: inactive
outcome [2]: inactive

Cn1sc(Cl)cc1=O
AC50 [1]: 80.7 µM (active)
AC50 [2]: 86.9 µM (active)

CC(C)(OO)c1ccccc1
outcome [1]: inactive
AC50 [2]: 14.7 µM (active)

C[C@@H]1C[C@@H]([C@H](O)CC2CC(=O)NC(=O)C2)C(=O)[C@@H](C)C1
AC50 [1]: 1.35 µM (active)
AC50 [2]: 522 nM (active) and 1.49 µM (active)
AC50 [3]: 2.46 µM (active)

C=CC(=O)OCCCCCC(C)C
AC50 (AR (gene 367)): 50 µM (active)
